Bioassay records: PubChem, Sanford-Burnham Center for Chemical Genomics
CRFBP-R2 agonist – CRF-BP/CRF-R2 complex agonism; HEK293 CRF-R2/CRF-BP, calcium dye fluorescence (FLIPR); percent of saturating CRF peptide response; activation, % at 13.2 µM; 0.46% of 350,000 active;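 active = activation of at least 50%, plus an integration ratio under a set limit after plate pattern correction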;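 also: plate controls were neutral control wells without compound for no effect and CRF at EC100 for full effect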
CRFBP-R2 block – antagonists of CRF-binding protein/CRF-R2 receptor complex | HEK293 CRF-R2/CRF-BP, CRF-induced calcium fluorescence | AID 588475 | inhibition, % at 11.8 µM | 0.59% of 350,000 active;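 active = inhibition of the ligand-induced calcium signal above about 50% at the single tested concentration, limit read from the data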
Cardio protect – myocardial damage modulation in H9c2 cells. H9c2 cardiomyocytes, H2O2 injury protection, ATPLite, 2 h. protection from H2O2 cell death, % at 20 µM. 0.63% of 360,000 active;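 active = compounds giving at least 50% protection of heart cells from peroxide-induced death in the single-dose screen, raw or plate-pattern-corrected value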;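 also: 0% = DMSO wells with peroxide and 100% = DMSO wells without peroxide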
SKN-1 block – C. elegans SKN-1 inhibition; C. elegans VP596 Pgst-4::GFP/RFP ratio, acrylamide-induced, 24 h; inhibition, % at 21.8 µM; 0.49% of 360,000 active; AID 624304;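 active = interference check ratio from 0.5 to 1.5 plus GFP to RFP signal ratio inhibition reaching or exceeding a fixed threshold, cut at about 30% in these data, passing the limit was not always enough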
H9c2 TAG inh – reduces triacylglycerol accumulation in H9c2 cells; 0.66% of 230,000 active; inhibition, % at 12.5 µM; Nile Red lipid (TAG) fluorescence; cells loaded with 200 µM oleic acid;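 active = pattern-corrected inhibition of lipid staining of at least 50% with the nuclear-stain viability signal not falling by more than 50%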;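 also: 0% = DMSO wells and 100% = triacsin C control wells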
hiPSC survival – hiPSC single-cell survival enhancement | ATPlite luminescence; 100% = ROCK inhibitor wells, 0% = DMSO | 0.044% of 360,000 active | survival enhancement, % at 20 µM; in the data active = survival enhancement above about 18%;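 also: cells exposed to compounds for 16 hours before the ATP read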
TAG conf – confirmation of triacylglycerol accumulation inhibitors; 71% of 990 active; inhibition, % at 12.5 µM; shares compounds with H9c2 TAG inh; H9c2 lipid accumulation, Nile Red fluorescence; cells loaded with 200 µM oleic acid;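 active = mean inhibition across replicates of 40% or more; inactive = mean inhibition below 40%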;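 also: plate controls were DMSO only wells for no effect and Triacsin C treated wells for full effect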
* marks the source's active call; other numbers are inactive results; · = no result shown. A selection: hits, their analogues and other compounds. The true share with any hit is near 2.5%.

SMILES	CRFBP-R2 agonist	CRFBP-R2 block	Cardio protect	SKN-1 block	H9c2 TAG inh	hiPSC survival	TAG conf
CC(C)(C)C(=O)Nc1sc2c(c1C#N)CCCCC2	-1	-2	-21	10	·	-4	·
COc1ccc(CNC(=O)c2oc3ccc(S(=O)(=O)N4CCOCC4)cc3c2C)cc1	3	-16	12	-19	·	0	·
Cc1onc(-c2ccccc2)c1C(=O)NNC(=O)c1ccccc1	0	4	1	4	1	0	·
COc1cc2c(c(OC)c1OC)-c1ccc(OC)c(=O)cc1C(NC(=O)c1ccccc1)CC2 (stereo not drawn)	-1	20	8	-4	55*	-2	69*
Cc1ccc(COC(=O)CCc2nc3ccccc3c(=O)[nH]2)cc1	-1	2	31	5	-8	0	·
COC(=O)C1=C(C)N(Cc2ccccc2)C(=NCc2ccc(OC)cc2)N[C@H]1c1ccccc1	3	-15	8	-11	56*	-6	17
Cc1cc(C)n(-c2nc3c(c(=O)[nH]c(=O)n3C)n2CC(O)COc2ccc(Cl)cc2Cl)n1 (stereo not drawn)	0	-6	3	-3	82*	-1	74*
COc1cc2c(cc1[N+](=O)[O-])-c1ccc([N+](=O)[O-])cc1C2=NNC(N)=S	-2	-16	2	13	52*	2	42*
CCN1CCN(Cc2ccc(NC(=O)c3ccc(C)c(NC(=O)C(=O)c4c[nH]c5ccccc45)c3)cc2C(F)(F)F)CC1	0	-25	-29	21	77*	-5	79*
COc1ccc(C(=O)NCc2ccc3c(c2)cc(C)n3C)cc1	47	-21	16	44*	-1	2	·
Cc1nn2c(NCc3ccccn3)c3c(nc2c1-c1ccccc1)CCC3	-2	20	-3	33	61*	0	40*
CCOC(=O)C1C(=O)NC(C(=O)OCC)(C(=O)OCC)C1CC (stereo not drawn)	5	-11	-1	22	-7	-2	·
CC1(c2ccc(Cl)cc2)NC(=O)N(CN2CCOCC2)C1=O (stereo not drawn)	-1	1	5	37*	·	-1	·
CCCSC1=C(C#N)C(c2ccc(OC)cc2)C2=C(CC(C)(C)CC2=O)N1 (stereo not drawn)	2	-34	-11	7	-5	0	·
CC(C)N(C)c1ncnc2c1ncn2[C@H]1CN(Cc2ccc(F)cc2)C[C@@H](CO)O1	·	·	4	9	11	-2	·
Cc1ccc(C2C(C=Nc3c(C)n(C)n(-c4ccccc4)c3=O)=C(c3ccccc3)Oc3ccccc32)cc1 (stereo not drawn)	-1	9	-3	11	69*	0	57*
CC1(C(=O)NCc2cccc3ccccc23)CCN1C(=O)C1(c2ccccc2)CCCC1 (stereo not drawn)	·	·	-13	8	37	-2	·
COc1ccc(C2C(C(C)=O)=C(C)N=c3s/c(=C\c4ccco4)c(=O)n32)c(OC)c1 (stereo not drawn)	1	-1	16	-2	·	3	·
COc1cccc(C2C(C#N)=C(N)N(N(C)C)C3=C2C(=O)CC(C)(C)C3)c1OC (stereo not drawn)	0	4	-1	14	·	-1	·
NC(=O)N/N=C/c1c(Sc2nnnn2-c2ccccc2)nc2ccccn2c1=O	1	17	-22	8	52*	4	64*
COC(=O)[C@]12CCCCC=C1N(Cc1ccco1)C(=O)[C@H](CC(=O)NCc1ccc(C)o1)C2	·	·	·	16	·	-2	·
Cn1nnnc1Sc1ncnc2scc(-c3cccc(S(C)(=O)=O)c3)c12	2	-5	-17	7	60*	-3	57*
c1ccc(Oc2nc(-c3ccccn3)nc3ccccc23)cc1	1	-15	-5	2	72*	0	51*
CCOC(=O)c1[nH]c(C)c(C(=O)Nc2ccccc2C)c1C	-2	5	-7	19	54*	-2	59*
Cc1ccc(N2CCN(C(=O)N3CCOCC3)CC2)c(C)c1	-5	-3	-1	15	5	0	·
SMILES	CRFBP-R2 agonist	CRFBP-R2 block	Cardio protect	SKN-1 block	H9c2 TAG inh	hiPSC survival	TAG conf
O=C(Nc1cccc(C(F)(F)F)c1)c1csc([C@@H]2O[C@H](CO)[C@H](O)[C@H](O)[C@H]2O)n1	·	·	10	22	9	6	·
Cc1ccc([C@@H]2CC(=O)[C@@H]3CN(S(=O)(=O)c4ccc(C)cc4)[C@H](c4cccc(Cl)c4)C[C@@H]3N2S(=O)(=O)c2ccc(Cl)cc2)cc1	0	-2	6	-11	23	0	·
C#CCN(C[C@@H]1[C@@H](OC(=O)NCC2CCCCC2)[C@@H](OC(=O)NCC2CCCCC2)CN(C(=O)OC(C)C)N1C(=O)OC(C)C)S(=O)(=O)c1ccc(C)cc1	-2	-3	-7	8	51*	0	61*
O=C(Nc1ccccc1N1CCCCC1)c1ncoc1-c1ccc(F)cc1	-2	-5	-2	10	55*	-1	43*
COc1cc(NC(=O)c2ccco2)c(OC)cc1NC(=O)CCC(=O)Nc1cccc(C)c1C	0	-3	12	-14	56*	0	52*
COc1ccc(NC(=O)Cn2c(=O)n(-c3ccc(CC(=O)NCc4ccco4)cc3)c(=O)c3ccccc32)cc1	2	2	1	1	65*	0	54*
COc1ccc(C(CNc2ccc(S(C)(=O)=O)cc2[N+](=O)[O-])N(C)C)cc1OC (stereo not drawn)	2	-1	-2	21	·	0	·
CSc1nc(N(C)NC(=O)c2ccccc2)c2ccccc2n1	0	16	9	-17	57*	3	62*
O=C(NCCCN1CCc2ccccc2C1)Nc1ccc(Br)cc1	10	-35	7	8	-2	-2	·
COc1cc(CN2C(=O)C(C)ON=C2c2cccs2)cc(OC)c1 (stereo not drawn)	·	·	-2	-1	-4	0	·
COc1cccc(C(=O)Nc2cccc(-c3nnc(-c4ccco4)o3)c2)c1	-2	-11	113*	11	20	0	·
CNC(=O)CSc1nc2nn(-c3ccccc3)c(=O)c-2c2n1CCCCC2	-8	-33	1	16	·	7	·
CC1(C(=O)NCc2cccs2)Cc2c(-c3ccc4c(c3)OCO4)ccnc2O1 (stereo not drawn)	·	·	-4	11	54*	-3	52*
Cc1cc(C)c2nc(-c3ccncc3)cc(C(=O)N3CCN(Cc4ccccc4Cl)CC3)c2c1	2	-2	2	0	62*	0	59*
O=C(Nc1ccc(-c2csc(Nc3ccccc3)n2)cc1)c1cccc(C(F)(F)F)c1	0	-1	-10	26	75*	-2	83*
CC1N=C(SCC(=O)c2ccc(F)cc2)N2C(C)N=C(SCC(=O)c3ccc(F)cc3)N12 (stereo not drawn)	0	-8	-5	-9	1	-1	·
O=C(CCc1nc2ccccc2c(=O)[nH]1)OCC(=O)N1CCc2ccccc21	-1	4	57*	-8	5	0	·
COc1ccc(Oc2nc(-c3ccccn3)nc3ccccc23)cc1	-2	11	-6	1	62*	0	53*
